Screening results: PubChem BioAssay, several laboratories
A selection follows.
CYP2C19 inhib: blockers of cytochrome P450 2C19 activity – biochemical, luminescence, ADME assay, primary screen; inhibition, % at 5 µM; actives 21% (n = 96,000); P33261; CYP2C19 Supersomes, luciferin-H EGE luminescence, 30 min;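 active = CYP2C19 inhibition above a set limit at 5 µM in the primary screen, cut at about 50% in these data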;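 also: plate controls were negative control wells for no effect and 2.5 mM tranylcypromine positive control for full effect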
PostGolgi yeast: phenotypic screen on post-Golgi transport, primary screen; post-Golgi transport phenotypic cell assay; actives 0.9% (n = 98,000); inhibition, % at 10 µM;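 also: yeast cells grown in 1536-well plates; yeast grown about 18 h at 30C before absorbance read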
PostGolgi ctrl: growth inhibition of yeast control strain, primary screen, counter-screen for post-Golgi transport modulator project. efflux-deficient yeast background strain, growth absorbance A615, 16 h. actives 5% (n = 98,000). inhibition, % at 10 µM
CYP2C19 activ: human CYP2C19 activators, primary screen, biochemical, luminescence; Cytochrome P450 2C19 (Homo sapiens), P33261; 96,000 tested, under 10 active; activation factor at 5 µM; recombinant CYP2C19, luciferin-H EGE luminescence; hits give high values; 0 = fully inhibited enzyme, 1 = untreated enzyme;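 active = activation factor of at least 2 at 5 µM in the primary screen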;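 also: 0 = wells with 2.5 mM tranylcypromine and 1 = vehicle-only wells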
CYP2C9 act: human CYP2C9 activators, primary screen, biochemical, luminescence; Cytochrome P450 2C9 (Homo sapiens), P11712; recombinant CYP2C9, luciferin-H conversion; hits give high values; factor 1 = untreated enzyme, 0 = blocked; activation factor at 5 µM; actives 1.4% (n = 96,000); AID 1024, 2008;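 active = activation factor of 2 or more for CYP2C9 at a 5 µM dose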;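 also: 0 = sulfaphenazole-blocked wells and 1 = vehicle-only wells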
Target sequence (P11712 whole entry, looked up): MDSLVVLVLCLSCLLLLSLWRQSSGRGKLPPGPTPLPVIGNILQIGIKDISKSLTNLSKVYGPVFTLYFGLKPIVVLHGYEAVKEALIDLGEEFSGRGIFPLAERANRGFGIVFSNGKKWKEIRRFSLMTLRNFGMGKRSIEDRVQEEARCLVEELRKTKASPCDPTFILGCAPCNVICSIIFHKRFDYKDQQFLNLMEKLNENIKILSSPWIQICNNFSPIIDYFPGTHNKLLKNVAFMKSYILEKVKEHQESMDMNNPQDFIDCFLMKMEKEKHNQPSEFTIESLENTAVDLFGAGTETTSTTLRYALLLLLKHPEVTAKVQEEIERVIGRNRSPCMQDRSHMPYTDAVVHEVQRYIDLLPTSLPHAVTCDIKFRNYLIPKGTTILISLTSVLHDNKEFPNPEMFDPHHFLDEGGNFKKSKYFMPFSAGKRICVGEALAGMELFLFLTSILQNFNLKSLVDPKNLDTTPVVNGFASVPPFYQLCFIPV
CYP2C9 inh: blockers of cytochrome P450 2C9 activity – biochemical, luminescence, ADME assay, primary screen | P11712 | CYP2C9 Supersomes, luciferin-H conversion | inhibition, % at 5 µM | actives 20% (n = 96,000);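 active = blocking of liver enzyme CYP2C9 beyond about 50% at 5 µM, limit read from the data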
* hit, by the source's call. Rule as the data show it, unless noted: active = inhibition above about 30%; inactive = the rest.

SMILES	CYP2C19 inhib	PostGolgi yeast	PostGolgi ctrl	CYP2C19 activ	CYP2C9 act	CYP2C9 inh
COc1ccc(CCNS(=O)(=O)c2cccc(F)c2)cc1OC	51*	18	-3	0.5	0.5	51*
O=C(c1ccc(F)cc1)N1CCN(C2CC3CCC2C3)CC1 (stereo not given)	76*	10	-1	0.2	1	-2
CCN(CC)S(=O)(=O)c1ccc(OC)nc1	32	4	1	0.7	0.8	24
COc1ccc(CCN=CC2=C(O)CCCC2=O)cc1OC	-10	9	6	1.1	1.1	-12
Cc1cccc(C(=O)CC(=O)c2cc(Cl)ccc2O)c1	32	50*	64*	0.7	0.2	79*
CCCCOc1c(Cl)cc(CNC(C)(C)CO)cc1OCC	12	3	2	0.9	1	-5
CCCNc1nc2c(c(=O)n(C)c(=O)n2C)n1CCC(C)C	6	23	8	0.9	0.5	48
COc1ccc(C2C(C(=O)N3CCCC3)c3cc(OC)c(OC)cc3C(=O)N2C)cc1 (stereo not given)	6	1	3	0.9	0.9	14
CCOc1ccc(CN(C)CC(=O)c2c(N)n(Cc3ccccc3)c(=O)n(CC)c2=O)cc1OC	-16	7	12	1.2	1.3	-31
CCN1C(=O)CC(C(=O)Nc2ccc(F)cc2)SC1=Nc1ccc2c(c1)OCO2 (stereo not given)	-5	2	26	1.1	0.7	34
CCCCCn1c(SC(C)C(C)=O)nc2c1c(=O)[nH]c(=O)n2C (stereo not given)	-3	-8	14	1	0.9	12
COc1ccc2c(-c3ccccc3)cc(N3CCOCC3)nc2c1	-1	9	14	1	0.8	24
N#Cc1ccsc1NC(=O)CN1CCN(c2ccccn2)CC1	15	-4	5	0.9	0.8	22
Oc1ccccc1/C=N/NC1=NCCCCC1	4	-4	10	1	1	0
O=C1Nc2ccccc2C12OCC(COc1ccc(Cl)cc1)O2 (stereo not given)	84*	-9	23	0.2	0.8	20
CCOC(=O)C1=C(CC)Nc2ccccc2N=C1NC(=O)Nc1ccccc1OC	35	8	37*	0.6	0.9	7
O=C1NC2=C(CCc3ccccc32)C(c2ccc(Br)cc2)N1 (stereo not given)	65*	8	19	0.3	0.5	54*
O=C(NCc1ccco1)c1cc2nc(-c3ccc4c(c3)OCO4)cc(C(F)(F)F)n2n1	77*	-1	7	0.2	0.2	83*
Cc1sc2nc(SCC(=O)c3cccs3)n(Cc3ccco3)c(=O)c2c1C	2	-5	2	1	0.7	28
CCN(CC)CCn1c(NCc2cccc(OC)c2)nc2ccccc21	32	5	-3	0.7	1	0
CC(NC(=O)COc1ccc(Oc2ccccc2)cc1)C(=O)O (stereo not given)	-15	4	0	1.2	1.1	-7
CC(N=c1ccccn1C(=O)Nc1ccc(Cl)cc1)c1ccco1 (stereo not given)	40	-9	3	0.6	0.8	22
COc1ccc(-n2c(C)cc(C(=O)CSc3nnc(-c4ccoc4C)n3C)c2C)cc1	57*	3	10	0.4	0.5	54*
C(=C\c1nc2ccccc2[nH]1)/c1ccccc1	72*	8	11	0.3	0.4	60*
Cn1c(=O)cc(SCC(=O)NCCN2CCN(c3ccccc3F)CC2)c2cc(Cl)ccc21	33	-2	11	0.7	1.1	-14
COc1ccc(-n2c(=O)cc(N3CC(C)OC(C)C3)[nH]c2=O)cc1 (stereo not given)	6	-8	-12	0.9	0.9	6
c1ccc(N2CCN(c3ccccc3)C2c2cccs2)cc1	52*	17	9	0.5	1.1	-7
